Hits are enriched below; roughly 4.6% of the tested compounds scored in any of these assays.
Tau fluor cs – Counterscreen qHTS for Inhibitors of Tau Fibril Formation, Fluorescence Polarization; hit rate 0.93% among 280,000; Potency, µM (series often up to 57.7 µM), without a hit: at the top dose activity change, negative = decrease; tau K18 P301L Alexa594 fluorescence, heparin fibrillization; also: potency is read from the fitted curve at half-maximal effect; nearly all actives have a fitted effect of over 55% in size
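Human tau K18 P301L (15 uM unlabeled, 0.24 uM Alexa 594-labeled) in 100 mM sodium acetate pH 7 with 20 uM heparin, 6 hr at 37 C. ThT 30 uM added, 1 hr ambient; Alexa 594 FP and total fluorescence read at 555/632 nm.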
PNC inhibitor – High Content Assay for Compounds that inhibit the Assembly of the Perinucleolar Compartment. PC3M PTB-GFP, PNC prevalence imaging, 16 h; hits give low values. activity change (PNC), negative = inhibition, % at 10 µM. hit rate 3.1% among 140,000;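 active = readout at or below -70, meaning at least 70% loss of cells showing the perinucleolar compartment, a nuclear body marking cancer cells; inconclusive = readout between -30 and a set limit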;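 also: plate controls were DMSO wells for no effect and camptothecin positive control wells for full effect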
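Read-out is percentage of cells bearing a perinucleolar compartment, from automated 20x imaging of fixed, Hoechst-stained PC3M PTB-GFP cells. Cells were seeded 4 h, then exposed 16 h to compound (23 nl of library stock) in duplicate plates.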
TexasRed fluor – Total Fluorescence Counterscreen for Inhibitors of the Interaction of Thyroid Hormone Receptor and Steroid Receptor Coregulator 2 | TRb/SRC2 Texas Red total fluorescence interference | Potency, µM (series often up to 106 µM), inactives show at the top dose fluorescence change, negative = quenching | hit rate 0.29% among 280,000; active = well fitted curve in either direction with a large enough effect; inconclusive = small, poorly fitted or top-dose-only effect; also: potency is read from the fitted curve at half-maximal effect
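Flags fluorescent or light-absorbing compounds by total fluorescence, S + 2P, at 555 nm excitation and 632 nm emission. Mixture: 20 nM Texas Red SRC2 peptide, 0.6 uM human TRb LBD, 1 uM T3, 5% DMSO; compound exposure 5 h at ambient temperature.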
TRb-SRC2 inh – qHTS for Inhibitors of the Interaction of Thyroid Hormone Receptor and Steroid Receptor Coregulator 2 | TRbeta-SRC2 peptide binding, fluorescence polarization; receptor liganded with 1 µM T3 | hit rate 0.065% among 280,000 | Potency, µM (series often up to 106 µM), inactives show at the highest dose activity change, negative = inhibition, actives largely listed as inhibitors | AID 1469, 2008 | Thyroid hormone receptor beta (Homo sapiens), P10828;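 also: potency is read from the fitted curve at half-maximal effect; plate controls were bound peptide for no effect and peptide without receptor for full effect; nearly all actives have a fitted effect of over 50% in size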
Target sequence (P10828 whole entry, looked up): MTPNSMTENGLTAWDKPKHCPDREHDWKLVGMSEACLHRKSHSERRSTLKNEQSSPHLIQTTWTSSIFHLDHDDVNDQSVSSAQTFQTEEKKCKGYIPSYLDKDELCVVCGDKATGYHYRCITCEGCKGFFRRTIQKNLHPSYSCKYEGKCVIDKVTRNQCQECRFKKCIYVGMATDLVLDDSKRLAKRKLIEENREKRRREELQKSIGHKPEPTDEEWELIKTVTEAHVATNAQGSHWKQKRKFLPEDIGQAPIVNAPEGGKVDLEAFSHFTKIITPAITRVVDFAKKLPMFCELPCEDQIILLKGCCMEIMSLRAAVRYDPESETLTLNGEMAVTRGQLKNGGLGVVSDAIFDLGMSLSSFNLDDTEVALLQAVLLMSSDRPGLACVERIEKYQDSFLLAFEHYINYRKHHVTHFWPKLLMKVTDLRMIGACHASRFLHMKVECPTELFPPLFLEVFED
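Polarization signal, normalized between peptide-alone and full complex controls, measured compound effects on T3-liganded human TRb LBD (0.6 uM) binding 20 nM Texas Red SRC2 peptide after 5 hr.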
Tau ThT inhib – qHTS for Inhibitors of Tau Fibril Formation, Thioflavin T Binding; Microtubule-associated protein tau (Homo sapiens), P10636; recombinant tau K18 P301L (four-repeat tau fragment), heparin-induced fibrillization, ThT fluorescence; Potency, µM (doses to about 57.4 µM), for inactives: at the highest dose activity, negative = inhibition, hits mostly inhibitors; hit rate 2.1% among 270,000; AID 1460, 2008; also: potency is read from the fitted curve at half-maximal effect; nearly all actives have a fitted effect of over 55% in size
Target sequence (P10636 561-689 P618L limits assumed): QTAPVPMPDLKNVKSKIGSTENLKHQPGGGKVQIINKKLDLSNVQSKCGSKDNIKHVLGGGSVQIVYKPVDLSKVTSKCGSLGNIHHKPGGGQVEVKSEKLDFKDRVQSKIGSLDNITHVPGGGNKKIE
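Aggregation was driven by heparin (20 uM final) acting on recombinant tau […] bearing P301L in 100 mM sodium acetate pH 7; fibrils were detected with Thioflavin T.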
Tau fibril FP – qHTS for Inhibitors of Tau Fibril Formation, Fluorescence Polarization | K18 P301L tau heparin fibrillization, Alexa594 FP, 6 h | Microtubule-associated protein tau (Homo sapiens), P10636 | Potency, µM (titrated, usually from 57.7 µM), without a hit: top-dose activity, negative = inhibition, most hits filed as inhibitors | hit rate 0.39% among 280,000 | AID 1468, 2008; also: potency is read from the fitted curve at half-maximal effect; nearly all actives have a fitted effect of over 55% in size
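Human tau K18 […] P301L fragment, 15 uM unlabeled plus 0.24 uM Alexa 594-labeled tau (final), with compound and 20 uM heparin in 100 mM sodium acetate pH 7; 6 hr at 37 C, then Alexa 594 FP read.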
Active calls of the source: *; [ ] = dose if it differs, or a comment. Unless noted, calls follow the shape of the dose curve; as a rule, active = well fitted curve in the direction sought with a large enough effect; inconclusive = small, poorly fitted or top-dose-only effect, or another doubt; inactive = no such curve, though single readings can be large; an effect the other way counts as inactive or inconclusive. Unless noted, % is scaled to controls: 0 for no effect and ±100 for the full control effect.

Screening CCCn1cc(S(=O)(=O)c2ccc(CC)cc2)c(=O)c2cc(F)c(N(CC)CC)cc21 returned Tau fluor cs 3%, TexasRed fluor 6%, TRb-SRC2 inh 6%, Tau ThT inhib 1% and Tau fibril FP 0%.
Screening COc1cc(/C=C2/SC(=S)NC2=O)ccc1OS(=O)(=O)c1ccc(C)cc1 returned Tau fluor cs inconclusive, PNC inhibitor 26, TexasRed fluor -5%, TRb-SRC2 inh 17%, Tau ThT inhib 16µM* and Tau fibril FP 0%.
`O=C(N/N=C/c1c[nH]c2ccccc12)c1cccc([N+](=O)[O-])c1` gave Tau fluor cs inconclusive, PNC inhibitor 95, TexasRed fluor -9%, TRb-SRC2 inh -2%, Tau ThT inhib inconclusive and Tau fibril FP inconclusive.
COC(=O)C1C(O)C(C)C(O)C(C)(O)/C=C\C=C(/C)C(=O)Nc2c(C)c(OC(C)=O)c3c(c2O)C(=O)C(C)=C2OCOC(=C23)/C(C)=C/C(C)(O)C(O)C(C)C1O (stereo not drawn) was read as Tau fluor cs 4µM*[quencher], TexasRed fluor 1%, TRb-SRC2 inh -1% and Tau fibril FP inconclusive.
Cc1nnc(NC(=O)C2CCCCC2)s1 was read as Tau fluor cs 0%, PNC inhibitor 38, TexasRed fluor 2%, TRb-SRC2 inh 2%, Tau ThT inhib -3% and Tau fibril FP 12%.
Screening Oc1ccc(C2Nc3cccc4cccc(c34)N2)c(O)c1 returned Tau fluor cs 7.9µM*[quencher], PNC inhibitor -21, TexasRed fluor inconclusive, TRb-SRC2 inh 9%, Tau ThT inhib 14µM* and Tau fibril FP inconclusive.
`CCN(CC)CC(=O)n1c2c(c3ccccc31)CCCC2` gave Tau fluor cs -9%, PNC inhibitor -100*, TexasRed fluor 0%, TRb-SRC2 inh -2%, Tau ThT inhib -13% and Tau fibril FP 9%.
Screening CC1CCN(c2ccc(NC(=S)NC(=O)c3ccc(-c4cccc([N+](=O)[O-])c4)o3)cc2)CC1 returned Tau fluor cs inconclusive, PNC inhibitor 6, TexasRed fluor 0%, TRb-SRC2 inh 12%, Tau ThT inhib 2µM* and Tau fibril FP -4%.
For Cc1ccc(S(=O)(=O)n2ccc(-c3cccc(OCc4c(F)cccc4Cl)c3)n2)cc1 the results were Tau fluor cs -5%, PNC inhibitor 52, TexasRed fluor -2%, TRb-SRC2 inh 4%, Tau ThT inhib 6% and Tau fibril FP inconclusive.
Screening CC(C)c1ccc(NC(=S)Nc2ccc3cn[nH]c3c2)cc1 returned Tau fluor cs -25%, TexasRed fluor -1%, TRb-SRC2 inh 1%, Tau ThT inhib inconclusive and Tau fibril FP 3%.
Screening O=C(Nc1nc(-c2cccnc2)cs1)c1ccc([N+](=O)[O-])cc1 returned Tau fluor cs inconclusive, TexasRed fluor 2%, TRb-SRC2 inh 1%, Tau ThT inhib inconclusive and Tau fibril FP 1%.
COc1cccc(C(=O)COc2ccc3c(C)c(Cc4ccccc4)c(=O)oc3c2C)c1 was read as Tau fluor cs -9%, PNC inhibitor -100*, TexasRed fluor -4%, TRb-SRC2 inh 0%, Tau ThT inhib -6% and Tau fibril FP -3%.
`O=C(N/N=C/C=C/c1ccccc1)c1n[nH]c2c1CCC2` gave Tau fluor cs -11%, PNC inhibitor -98*, TexasRed fluor -2%, TRb-SRC2 inh 1%, Tau ThT inhib -15% and Tau fibril FP -3%.
COC(=O)[C@@]1(C)CCC[C@@]2(C)c3ccc(O)c(C(C)C)c3CCC21 (stereo partly drawn) was read as Tau fluor cs 16µM*[quencher], TexasRed fluor -2%, TRb-SRC2 inh 6%, Tau ThT inhib inconclusive and Tau fibril FP -11%.
COCc1nnc(NC(=O)CCc2ccccc2)s1 was read as Tau fluor cs -3%, PNC inhibitor inconclusive, TexasRed fluor -1%, TRb-SRC2 inh 1%, Tau ThT inhib 4% and Tau fibril FP -1%.
`COc1ccc(-c2c(C)c3ccc(O)c(CN4CCOCC4)c3oc2=O)cc1OC` gave Tau fluor cs -4%, TexasRed fluor -3%, TRb-SRC2 inh -6%, Tau ThT inhib inconclusive and Tau fibril FP -14%.
COc1cccc(C(c2nnnn2Cc2ccccc2)N2CCN(C(=O)c3ccco3)CC2)c1OC (stereo not drawn) was read as Tau fluor cs 8%, PNC inhibitor -25, TexasRed fluor -1%, TRb-SRC2 inh 2%, Tau ThT inhib 0% and Tau fibril FP 13%.
O=C(c1cnn(-c2ccc(F)cc2)c1-n1cccc1)N1CCN(c2ccc(Cl)cc2)CC1 was read as Tau fluor cs -13%, TexasRed fluor -1%, TRb-SRC2 inh 0%, Tau ThT inhib -17% and Tau fibril FP 13%.
CCc1ccc2c(c1)c1nc(C)sc1n2CC(=O)OC was read as Tau fluor cs -14%, PNC inhibitor inconclusive, TexasRed fluor -2%, TRb-SRC2 inh 5%, Tau ThT inhib inconclusive and Tau fibril FP -8%.
O=C(NCc1ccco1)C(=O)NCC1OCCCN1S(=O)(=O)c1ccc(Cl)cc1 (stereo not drawn) was read as Tau fluor cs -4%, TexasRed fluor -1%, TRb-SRC2 inh 2%, Tau ThT inhib -6% and Tau fibril FP 12%.
Screening COc1ccc(C2CC(c3ccccc3)=NN2c2ccc(/C=N/NC(=O)c3ccncc3)cc2)cc1 (stereo not drawn) returned Tau fluor cs 13µM*[quencher], PNC inhibitor 72, TexasRed fluor -3%, TRb-SRC2 inh 1%, Tau ThT inhib inconclusive and Tau fibril FP inconclusive.
O=C(NO)c1ccc(OC(F)F)cc1 was read as Tau fluor cs 6%, PNC inhibitor 144, TexasRed fluor -2%, TRb-SRC2 inh 4%, Tau ThT inhib 5% and Tau fibril FP 12%.
`Cc1cc(/C=N/Nc2ccc([N+](=O)[O-])cn2)c(C)n1-c1ccccc1` gave Tau fluor cs inconclusive, PNC inhibitor -1, TexasRed fluor -2%, TRb-SRC2 inh -8%, Tau ThT inhib 3.5µM* and Tau fibril FP 8%.
Screening CCOC(=O)c1cc2c(ccn2C)n1CC(=O)Nc1ccc(F)cc1 returned Tau fluor cs inconclusive, TexasRed fluor -10%, TRb-SRC2 inh 0%, Tau ThT inhib 28µM* and Tau fibril FP inconclusive.

Assay outcomes as filed in PubChem.
